Experimental data published in PMC5540273 (PLoS ONE, 2017).

How the values were obtained:
Conditions in all cases: concentration: 1 μM, replicates: in singlicate; n = 1
PAK3 = tested on: PAK3
PAK4 = tested on: PAK4
PAK6 = tested on: PAK6
PAK7 = tested on: PAK7
PCTK1 = tested on: T1, PCTK1
T1 construct: gene CDK16

PCTK2 = tested on: T2, PCTK2
T2 construct: gene CDK17

PCTK3 = tested on: T3, PCTK3
T3 construct: gene CDK18

PDGFRA = tested on: PDGFRA
PDGFRB = tested on: PDGFRB
PDPK1 = tested on: PDPK1
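Note: KINOMEscan kinase panel screen.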

Structure (SMILES) | %Inh (PAK3) | %Inh (PAK4) | %Inh (PAK6) | %Inh (PAK7) | %Inh (PCTK1) | %Inh (PCTK2) | %Inh (PCTK3) | %Inh (PDGFRA) | %Inh (PDGFRB) | %Inh (PDPK1)
CC(=O)c1c(C)c2cnc(Nc3ccc(N4CCNCC4)cn3)nc2n(C2CCCC2)c1=O | 6% | 0% | 0% | 0% | 0% | 10% | 8% | 0% | 0% | 0%
COc1nccc(-c2c(-c3ccc(F)cc3)ncn2CCCN2CCOCC2)n1 [SB-282852] | 0% | 0% | 9% | 7% | 6% | 0% | 0% | 17% | 0% | 0%
Nc1nccc(-c2c(-c3ccc(F)cc3)ncn2C2CCN(Cc3ccccc3)CC2)n1 [SB-219980] | 5% | 0% | 0% | 0% | 3% | 0% | 0% | 22% | 20% | 0%
Nc1cccc(-c2ccc3c(N)n[nH]c3c2)n1 [GSK2192730] | 0% | 0% | 8% | 7% | 4% | 20% | 3% | 2% | 18% | 0%
CCc1ccc(-c2ccc3c(c2)-c2n[nH]cc2S(=O)(=O)N3C)cc1 | 0% | 0% | 0% | 0% | 0% | 0% | 0% | 0% | 7% | 4%
Cc1c(Cn2c3ccccc3n3c(=O)cc(N4CCOCC4)nc23)cccc1C(F)(F)F [GSK2306394] | 23% | 0% | 0% | 0% | 0% | 0% | 5% | 11% | 25% | 0%
Cc1cccc2c(-c3ccncn3)c(-c3ccc(F)cc3)nn12 [GW515532] | 29% | 0% | 0% | 3% | 0% | 0% | 0% | 0% | 10% | 17%
CNC(=O)c1ccc(C)c(-n2c(C)cc(OCc3ccc(F)cc3F)c(Br)c2=O)c1 | 0% | 0% | 0% | 0% | 0% | 0% | 0% | 0% | 0% | 0%
CS(=O)(=O)Cc1ccc(Nc2nccc(-c3c(-c4cccc(NC(=O)C5CCCCC5)c4)nn4ncccc34)n2)cc1 [GSK350559] | 0% | 13% | 19% | 2% | 20% | 0% | 12% | 53% | 93.9% | 1%
Cl.Cl.Cl.N#Cc1ccc(CCNc2nccc(-c3cccc(CN4CCNCC4)c3)n2)cc1 [GSK2137462] | 6% | 0% | 8% | 12% | 0% | 0% | 0% | 0% | 34% | 8%
COc1ccc(Nc2nccc(N3CCC(NC(=O)C(C)c4ccc(Cl)cc4)C3)n2)cc1 (stereo not shown) [GSK1379735] | 71% | 0% | 0% | 6% | 0% | 10% | 9% | 0% | 34% | 4%
COc1cccc(CNC(=O)NC2CCN(c3ccnc(Nc4ccc(F)cc4)n3)C2)c1 (stereo not shown) [GSK1379723] | 38% | 0% | 0% | 0% | 10% | 0% | 14% | 7% | 15% | 0%
NS(=O)(=O)c1cccc(N/C=C2\C(=O)Nc3ccc(S(=O)(=O)Cc4c(Cl)cccc4Cl)cc32)c1 [GSK398099] | 0% | 0% | 5% | 4% | 6% | 0% | 21% | 0% | 20% | 0%
O=c1cc(N2CCOCC2)nc2n(Cc3cccc(Cl)c3Cl)c3ccccc3n12 [GSK2299009] | 42% | 0% | 21% | 12% | 8% | 8% | 20% | 0% | 51% | 0%
CC(C)c1ccc(O)cc1Nc1ccnc2ccc(C(F)(F)F)cc12 [GW482059] | 0% | 0% | 0% | 0% | 2% | 0% | 0% | 3% | 10% | 18%
CC[C@@H]1CO[C@H](C(=O)Nc2ccccc2)CN1c1cc(-c2ccc3c(N)n[nH]c3c2)nc(NC)n1 [GSK2376236] | 0% | 0% | 3% | 7% | 3% | 11% | 0% | 0% | 20% | 94.6%
CC(=O)c1c(C)c2cnc(Nc3ccn(C)n3)nc2n(C2CCCC2)c1=O | 0% | 0% | 0% | 0% | 0% | 0% | 100% | 0% | 0% | 0%

Structure (SMILES) | %Inh (PAK3) | %Inh (PAK4) | %Inh (PAK6) | %Inh (PAK7) | %Inh (PCTK1) | %Inh (PCTK2) | %Inh (PCTK3) | %Inh (PDGFRA) | %Inh (PDGFRB) | %Inh (PDPK1)
c1ccc(-c2ccnc3[nH]ccc23)cc1 [SB-693578] | 0% | 0% | 4% | 4% | 7% | 0% | 24% | 0% | 0% | 0%
O=C(Nc1n[nH]c2nc(-c3ccco3)c(Br)cc12)C1CCN(Cc2ccccc2)C1.O=C(O)[C@H](O)[C@@H](O)C(=O)O (stereo not shown) [SB-742034] | 12% | 0% | 0% | 8% | 86% | 83% | 76% | 7% | 30% | 18%
CNc1nc(-c2ccc3c(N)n[nH]c3c2)cc(N2C[C@@H](C(=O)NC3CCCCC3)OC[C@H]2C)n1 [GSK2375584] | 0% | 0% | 0% | 24% | 0% | 10% | 21% | 0% | 35% | 79%
Cc1ccc(NC(=O)Nc2ccccc2)cc1-c1ccc(C(=O)Nc2ccncc2)cc1 [GSK1398471] | 11% | 0% | 0% | 1% | 4% | 0% | 21% | 49% | 100% | 26%
O=c1cc(N2CCOCC2)nc2n(Cc3ccccc3F)ccn12 [GSK2297428] | 24% | 0% | 0% | 9% | 0% | 0% | 0% | 0% | 8% | 0%
COC(=O)C(NC(=O)NC1CCN(c2ccnc(Nc3ccc(F)cc3)n2)C1)c1ccccc1 (stereo not shown) [GSK1379712] | 0% | 0% | 0% | 2% | 0% | 14% | 24% | 14% | 38% | 0%
Cc1c(Cn2c(C)c(C)n3c(=O)cc(N4CCOCC4)nc23)cccc1C(F)(F)F [GSK2328680] | 0% | 19% | 0% | 0% | 0% | 0% | 31% | 0% | 16% | 0%
Nc1ncnc2occ(-c3ccc4c(c3)CCN4C(=O)Cc3cc(F)ccc3F)c12 [GSK2645446] | 0% | 0% | 0% | 12% | 2% | 0% | 2% | 0% | 50% | 0%
COc1ccc2cc(-c3nc(-c4ccccc4C(C)C)[nH]c3-c3ccncc3)ccc2c1 [SB-660566] | 30% | 0% | 0% | 0% | 51% | 0% | 2% | 0% | 7% | 0%
COc1cccc(C2=C(Nc3cc(Cl)c(O)c(Cl)c3)C(=O)NC2=O)c1 [SB-390767] | 100% | 0% | 0% | 0% | 2% | 0% | 0% | 0% | 0% | 0%
CCCCc1nn2ncccc2c1-c1ccnc(NC2CC2)n1 [GW684374] | 0% | 0% | 0% | 0% | 7% | 0% | 15% | 0% | 68% | 0%
COc1ccc(-c2coc3ccc(-c4nnc(C)o4)cc23)cc1 | 0% | 5% | 6% | 5% | 56% | 0% | 11% | 0% | 0% | 33%
CS(=O)(=O)CCNCc1nc(-c2ccc3ncnc(Nc4ccc5c(cnn5Cc5ccccc5)c4)c3c2)cs1.Cl.Cl [GW569716] | 22% | 0% | 0% | 0% | 0% | 0% | 16% | 0% | 10% | 0%
CCn1c(-c2c(N)noc2C)nc2cnccc21 [SB-737856] | 3% | 0% | 0% | 0% | 0% | 0% | 44% | 0% | 0% | 2%
O=C1NC(=O)C(c2ccc(Cl)cc2)=C1Nc1ccc(O)cc1 [SB-340867] | 0% | 0% | 0% | 0% | 0% | 4% | 0% | 0% | 0% | 17%
CCn1c(-c2ccccc2)nc2cnccc21 [SB-733416] | 14% | 0% | 0% | 0% | 4% | 0% | 0% | 0% | 16% | 0%
Cc1ccc(NC(=O)Nc2ccc(Cl)c(C(F)(F)F)c2)cc1-c1ccc(C(=O)Nc2ccncc2)cc1 [GSK1398470] | 22% | 0% | 0% | 2% | 0% | 6% | 14% | 19% | 97.5% | 26%
